In PubChem BioAssay (NCATS) one finds Potency, outcome and activity change, negative = cytotoxicity data, which are given here for 38 molecules.

Results filed as inconclusive are left out. Where a call stands in place of a potency, no number is given. Activity calls are given as the source filed them. Calls come from the whole dose curve; as a rule, active = well fitted inhibition curve with a large enough effect; inconclusive = small, poorly fitted or top-dose-only effect; inactive = flat fitted curve, though single readings scatter.

The test is described as follows: P-glycoprotein substrates identified in KB-8-5-11 adenocarcinoma cell line, qHTS therapeutic library screen (AID 1346987). Note: nearly all actives have a fitted effect of over 65% in size. The settings on record: KB-8-5-11 (P-gp overexpressing) viability, CellTiter-Glo, 72 h; series mostly up to 44.5 µM. Summed up:
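Luminescence from CellTiter-Glo, read 5 min after addition, quantified survival of KB-8-5-11 (P-gp-overexpressing) cells exposed to compounds for 72 h. AC50 was derived from concentration-response curves.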
With `CCCCC/C=C\C/C=C\CCCCCCCC(=O)O`, the Potency entry is “inactive”. Same read-out and setting: with `CC(=O)O[C@@H]1C[C@@]23C[C@@]24CC[C@H](OC2OC[C@@H](O)[C@H](O)[C@H]2O)C(C)(C)[C@@H]4CC[C@H]3[C@]2(C)CC3OC4(C[C@@H](C)C3[C@@]12C)OCC1(C)OC14` (stereo partly drawn) the entry was “inactive”; with `CO[C@H](C(=O)[C@@H](O)[C@@H](C)O)C1Cc2cc3cc(O[C@H]4C[C@@H](O[C@H]5C[C@@H](O)[C@H](O)[C@@H](C)O5)[C@@H](O)[C@@H](C)O4)c(C)c(O)c3c(O)c2C(=O)[C@H]1O[C@H]1C[C@@H](O[C@H]2C[C@@H](O[C@H]3C[C@](C)(O)[C@H](O)[C@@H](C)O3)[C@H](O)[C@@H](C)O2)[C@H](O)[C@@H](C)O1` (stereo partly drawn), “inactive”. With `C[C@@H]1O[C@@H](O[C@H]2[C@H](O)[C@@H](O)[C@H](OC[C@H]3O[C@@H](OC(=O)[C@]45CCC(C)(C)C[C@H]4C4=CCC6[C@@]7(C)C[C@H](O)[C@H](O[C@@H]8O[C@H](CO)[C@@H](O)[C@H](O)[C@H]8O)[C@@](C)(C(=O)O)C7CC[C@@]6(C)[C@]4(C)CC5)[C@H](O[C@@H]4O[C@H](CO)[C@@H](O)[C@H](O)[C@H]4O)[C@@H](O)[C@@H]3O)O[C@@H]2CO)[C@H](O)[C@H](O)[C@H]1O` (stereo partly drawn), the outcome was “inactive [at 9.29 µM]”. Turning to `O=C1NCc2nc3ccccc3c(=O)n2C1Cc1c[nH]c2ccccc12` (stereo not drawn), the Potency entry is “inactive”. The same measure, in the same setting: with `CC[C@H]1OC(=O)[C@H](C)[C@@H](O[C@H]2C[C@@](C)(OC)[C@@H](O)[C@H](C)O2)[C@H](C)[C@@H](O[C@@H]2O[C@H](C)C[C@H](N(C)C)[C@H]2O)[C@](C)(O)C[C@@H](C)/C(=N\OCOCCOC)[C@H](C)[C@@H](O)[C@]1(C)O` the entry was “inactive”. On the same count and under the same terms, then `COc1ccc(C(O[C@@H]2O[C@H](CO)[C@@H](O)[C@H](O)[C@H]2O)C(CO)Oc2ccc(/C=C/CO)cc2OC)cc1O` (stereo partly drawn), with “inactive”. Still for that read-out and setting: with `C/C(=C\CCC(C(=O)O)C1CCC2(C)C3=C(CCC12C)C1(C)CCC(=O)C(C)(C)C1CC3)C(=O)O` (stereo not drawn) the entry was “inactive”. Take `CC1=CC[C@]2(C(=O)O[C@@H]3O[C@H](CO[C@@H]4O[C@H](CO)[C@@H](O[C@@H]5O[C@@H](C)[C@H](O)[C@@H](O)[C@H]5O)[C@H](O)[C@H]4O)[C@@H](O)[C@H](O)[C@H]3O)CC[C@]3(C)C(CCC4[C@@]5(C)C[C@@H](O)[C@H](O)[C@@](C)(CO)C5CC[C@]43C)C2C1C` (stereo partly drawn): the activity change, negative = cytotoxicity was 8.32% [at 9.29 µM] (inactive). In the case of `CN[C@@H]1[C@@H](O)[C@@H](O[C@@H]2[C@@H](O)[C@H](O[C@H]3O[C@H](CN)[C@@H](O)[C@H](O)[C@H]3O)[C@@H](N)C[C@H]2NC(=O)[C@@H](O)CN)OC[C@]1(C)O`, the Potency entry is “inactive”.

Take `COc1c(C(CC(C)C)OC(C)=O)ccc(Oc2c(O)cc(C)cc2/C=C/C(C)=O)c1C(=O)O` (stereo not drawn): the Potency entry was “inactive”.

With `CC(C#N)C(C)O[C@@H]1O[C@H](CO)[C@@H](O)[C@H](O)[C@H]1O` (stereo partly drawn), the Potency result is “inactive”.

Consider `CC1=CC(=O)CC(C)(CO[C@@H]2O[C@H](CO)[C@@H](O)[C@H](O)[C@H]2O)C1(O)/C=C/C(C)=C/C(=O)O` (stereo partly drawn), for which the Potency entry was “inactive”. Regarding `CC1=C2CC3OC3(C)CCC3OC3(C)CC2OC1=O` (stereo not drawn), the Potency entry is “inactive”. The same measure, in the same setting: then `COc1cc2c(cc1O)C1(Cc3ccc4c(c3C1=O)OCO4)N(C)CC2` (stereo not drawn), with “inactive”; and `OC[C@H]1O[C@@H](n2cnc3c2NC=NC[C@H]3O)C[C@@H]1O`, with “inactive”. Still for that read-out and setting: with `C=C1CCC2C(C)(CO[C@@H]3O[C@H](CO)[C@@H](O)[C@H](O)[C@H]3O)C(O)CCC2(C)C1C(=O)CC1=CCOC1=O` (stereo partly drawn) the entry was “inactive”; with `CNC(=O)c1ccc2cc([C@@]3(O)CCn4cncc43)ccc2c1`, “inactive”. Same read-out and setting: with `CNC(=O)COC(=O)NCCC1CCN(c2cccc(C)n2)CC1` the entry was “inactive”; with `CC/C=C\C[C@H]1C(=O)C=C[C@@H]1CCCCCCCC(=O)O`, “inactive”.

As to `CC(C)=CCC/C(C)=C/CC/C(C)=C/CC[C@]1(C)CCc2cc(O)cc(C)c2O1`, the Potency result was “inactive”. Same read-out and setting: then `CC(/C=C/C1(O)C2(C)COC1(C)CC(=O)C2)O[C@@H]1O[C@H](CO)[C@@H](O)[C@H](O)[C@H]1O` (stereo partly drawn), with “inactive”; and `O=C(O)c1n[nH]c2c1C[C@H]1C[C@@H]21`, with “inactive”; and `CC12CC34C=CC(=O)C(C)(CCC(=O)O)C3C(CC1C4)O2` (stereo not drawn), with “inactive”. On the same count and under the same terms, then `CCS(=O)(=O)N1CCC([C@@H](C)n2c(C)c(C(=O)NCc3c(OC)cc(C)[nH]c3=O)c3ccccc32)CC1`, with “inactive”; and `CCC(CCO[C@@H]1O[C@H](CO[C@H]2OC[C@](O)(CO)[C@H]2O)[C@@H](O)[C@H](O)[C@H]1O)C(C)(C)O` (stereo partly drawn), with “inactive”; and `CC(C)(O)CNc1nc(Nc2ccnc(C(F)(F)F)c2)nc(-c2cccc(C(F)(F)F)n2)n1`, with “inactive”.

For `C[C@H]1[C@H](C)CC[C@]2(C(=O)O)CC[C@]3(C(=O)O)C(=CCC4[C@@]5(C)CC[C@H](O[C@@H]6O[C@H](C)[C@@H](O)[C@H](O)[C@H]6O)C(C)(C)C5CC[C@]43C)[C@H]12` (stereo partly drawn), the Potency entry was “inactive”. Turning to `CC/C=C/CC1=C(CCCCCCCC(=O)O)CCC1=O`, the Potency entry is “inactive”.

Regarding `COc1cc(C(=O)OC[C@H]2O[C@H](O[C@@]3(CO)O[C@@H](CO)[C@H](O)[C@H]3O)[C@H](O)[C@@H](O)[C@@H]2O)ccc1O`, the Potency entry was “inactive”. Same read-out and setting: with `Cc1ccc2c(c1)C=Cc1cc(C)ccc1C2c1cn(Cc2ccc(C(=O)Nc3nn[nH]n3)o2)c(=O)[nH]c1=S` the entry was “inactive”; with `CC1(C)S[C@@H]2[C@H](NC(=O)Cc3ccccc3)C(=O)N2[C@H]1C(=O)O`, “inactive”; with `CC1NC(=O)C(Cc2c[nH]c3ccccc23)NC1=O` (stereo not drawn), “inactive”. Same read-out and setting: then `C/C=C/C=C/C=C/C(=O)O[C@@H]1C=C(CO)C(O)(C(=O)O)[C@@]2(C)CCCC(C)(C)[C@H]12` (stereo partly drawn), with “inactive”; and `OCCc1ccc(O[C@@H]2O[C@H](CO)[C@@H](O)[C@H](O)[C@H]2O)c(O)c1`, with “inactive”. In the case of `Oc1ccc([C@H]2COc3cc(O)ccc3C2)cc1`, the Potency result is “inactive”. Still for that read-out and setting: with `O=C(O)C[C@H]1CCC(=O)[C@@H]1C/C=C\CCOC1OC(CO)C(O)C(O)C1O` (stereo partly drawn) the entry was “inactive”. On to `O=C(COc1ccc(Cl)cc1)NC1CCC(NC(=O)COc2ccc(Cl)cc2)CC1` (stereo not drawn), for which the Potency entry was “inactive”.
